Screens from PubChem BioAssay.
Hits are enriched below; roughly 2.9% of the tested compounds scored in any of these assays.
POLB inh: DNA polymerase beta (human) inhibition. Potency, µM (series often up to 114 µM), without a hit: at the highest dose activity change, negative = inhibition, usual class: inhibitors. Pol beta primer extension/strand displacement, fluorescence kinetic. 1.3% of 340,000 active. P06746; further: potency means the concentration at half of the fitted maximal effect; on the % scale 0 is the no-effect control and ±100 the full control effect
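Human Pol beta at 10 nM; strand-displacement substrate 50 nM final. Compound exposure 15 min at room temperature before start, reaction 10 min at room temperature.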
ALOX12 inh: blocks human arachidonate 12S-lipoxygenase; P18054; purified 12hLO, xylenol orange hydroperoxide absorbance; Potency, µM (series often up to 108 µM), for inactives: top-dose activity change, negative = inhibition, actives largely listed as inhibitors; 1.1% of 580,000 active; further: potency means the concentration at half of the fitted maximal effect; on the % scale 0 is the no-effect control and ±100 the full control effect
Target sequence (P18054 whole entry, looked up): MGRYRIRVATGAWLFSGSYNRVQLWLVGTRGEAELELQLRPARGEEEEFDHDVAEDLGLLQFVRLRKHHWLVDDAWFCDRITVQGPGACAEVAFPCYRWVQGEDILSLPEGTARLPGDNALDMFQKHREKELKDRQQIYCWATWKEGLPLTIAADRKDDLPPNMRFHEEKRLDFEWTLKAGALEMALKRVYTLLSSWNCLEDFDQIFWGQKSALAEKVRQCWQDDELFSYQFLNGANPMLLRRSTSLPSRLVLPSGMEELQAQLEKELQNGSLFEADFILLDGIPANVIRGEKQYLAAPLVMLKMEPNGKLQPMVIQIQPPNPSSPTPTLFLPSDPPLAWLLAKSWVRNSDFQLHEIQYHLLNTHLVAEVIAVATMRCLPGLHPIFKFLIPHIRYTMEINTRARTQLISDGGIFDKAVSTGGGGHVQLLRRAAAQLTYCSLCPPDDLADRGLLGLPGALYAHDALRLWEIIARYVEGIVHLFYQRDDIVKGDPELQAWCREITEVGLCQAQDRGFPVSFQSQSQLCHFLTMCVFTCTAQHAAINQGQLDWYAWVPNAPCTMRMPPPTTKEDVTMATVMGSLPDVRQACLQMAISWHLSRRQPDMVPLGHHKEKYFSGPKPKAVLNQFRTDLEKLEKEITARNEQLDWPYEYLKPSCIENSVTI
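Purified human 12hLO at 150 nM in 25 mM Hepes, 0.01% Triton X-100, pH 7.0, preincubated 15 min at room temperature with compound. Reaction started with 40 uM arachidonic acid, 30 min at room temperature. Hydroperoxide measured by Fe-xylenol orange, 573/405 nm absorbance ratio.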
Pol iota inh: blocks human DNA polymerase iota activity | Pol iota fluorescent replication assay, 10 min | 1% of 390,000 active | AID 588590 | Q9UNA4 | Potency, µM (highest dose often 115 µM), without a hit: at the highest dose activity, negative = inhibition, hits mostly inhibitors; further: potency means the concentration at half of the fitted maximal effect
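Pol iota at 10 nM preincubated 15 min with compounds at room temperature; reaction started with fluorescent substrate, 50 nM final. Fluorescence read kinetically at 0 and 10 min; buffer-only wells as negative control.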
Pol eta inh-1: inhibitors of human DNA polymerase eta; 1.2% of 390,000 active; recombinant Pol eta, fluorescent DNA replication assay; Potency, µM (highest dose often 114 µM), for inactives: top-dose activity change, negative = inhibition, most hits filed as inhibitors; further: potency means the concentration at half of the fitted maximal effect; on the % scale 0 is the no-effect control and ±100 the full control effect
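Fluorescent replication assay: 50 nM final substrate added after a 15 min room-temperature compound preincubation with 10 nM enzyme. Signal taken at 0 min and again at 10 min.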
PI5P4K alpha inh: PI5P4K alpha (human) kinase inhibition; P48426; PI5P4Kalpha enzyme, ADP-Glo luminescence, 60 min; active compounds read low; max response, %; 1.2% of 330,000 active; AID 652105; active means max response of -50% or lower; inconclusive means between -30% and -50%; inactive means -30% or higher; further: value at the top dose of about 77 µM; on the % scale 0 is the no-effect control and ±100 the full control effect
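Human PI5P4Kalpha with substrate in 0.038 M HEPES pH 7.4, 0.28 mM EGTA, 0.1% CHAPS, 5% DMSO; reaction started with 5 microM ATP (final), 60 min at room temperature. ADP formed read by ADP-Glo luminescence.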
Pol kappa inh-1: inhibitors of human DNA polymerase kappa. 0.53% of 400,000 active. purified Pol kappa, fluorescent DNA synthesis assay, 10 min. Potency, µM (highest dose often 107 µM), inactives show at the top dose activity, negative = inhibition, most hits filed as inhibitors. Q9UBT6; further: potency means the concentration at half of the fitted maximal effect; on the % scale 0 is the no-effect control and ±100 the full control effect
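Kinetic fluorescence screen: compound preincubated 15 min RT with 10 nM enzyme; 50 nM substrate (final) initiates; reads at 0/10 min.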
GALK confirm: galactokinase (human) inhibition, confirmation. shares compounds with Pol eta inh-1. purified GALK, Kinase-Glo ATP depletion luminescence. Potency, µM (series often up to 115 µM), without a hit: at the top dose activity, negative = inhibition, actives largely listed as inhibitors. 70% of 150 active
GALK redox cs: redox cycling activity in phenol red-HRP assay. shares compounds with Pol eta inh-1. Phenol red-HRP H2O2 redox cycling, absorbance 600 nm. Potency, µM (top dose mostly 115 µM), for the others: top-dose activity change, negative = H2O2 signal, most hits filed as inhibitors. 40% of 150 active
HEK293 tox: reduces HEK-293 cell viability in GALK counter-screen; shares compounds with Pol eta inh-1; HEK-293 viability, ATP luminescence (CellTiter-Glo), 24/48 h; Potency, µM (titrated, usually from 46.1 µM), without a hit: at the highest dose activity change, negative = cytotoxicity, usual class: inhibitors; 10% of 170 active; further: potency means the concentration at half of the fitted maximal effect; on the % scale 0 is the no-effect control and ±100 the full control effect
Pol kappa inh-2: Pol kappa (human) inhibition, cherry-pick confirmation; purified Pol-kappa, fluorescent strand-displacement substrate; Potency, µM, most hits filed as inhibitors; shares compounds with Pol eta inh-1; AID 720501; 76% of 920 active; further: potency means the concentration at half of the fitted maximal effect
Pol eta inh-2: Pol eta (human) inhibition, cherry-pick confirmation. shares compounds with Pol eta inh-1. Pol eta primer extension, TAMRA/BHQ fluorescence, 10 min. Potency, µM, usual class: inhibitors. 64% of 2,600 active; further: potency means the concentration at half of the fitted maximal effect
An asterisk follows results filed as active; ? = inconclusive; / = not tested or not shown; [ ] = another dose, or the depositor's remark. Unless noted, the call rests on the fitted dose curve; in most records, active means well fitted curve in the direction sought with a large enough effect; inconclusive means small, poorly fitted or top-dose-only effect, or another doubt; inactive means no such curve, though single readings can be large; an effect the other way counts as inactive or inconclusive.

SMILES	POLB inh	ALOX12 inh	Pol iota inh	Pol eta inh-1	PI5P4K alpha inh	Pol kappa inh-1	Pol eta inh-2	others
O=C(Cc1c[nH]c2ccccc12)NC1CCN(CC2CCCC2)CC1	/	-6.9%	/	/	/	/	/
O=C1NN(c2ccc(Br)cc2)C(=O)/C1=C\c1ccc(O)cc1O	3.4%	39.8µM*	?	4.1%	?	-38.2%	/	GALK confirm=47.3µM*;GALK redox cs=-3.5%;HEK293 tox=-3.7%
COc1cc(/C=C2/C(=O)NN(c3cccc(C)c3)C2=O)cc([N+](=O)[O-])c1O	?	?	?	22.4µM*	-62.4*	?	?
CC(C)C(C)(C#N)NC(=O)COc1ccccc1C(F)(F)F (centres undefined)	/	8.8%	/	/	/	/	/
O=C(N/N=C/c1ccc(OC(=O)c2ccc([N+](=O)[O-])cc2)cc1)c1cccnc1	-1.9%	0.1%	-4.4%	-6.5%	6.1	0.7%	/
C=C(Br)CN1CCN(C(=O)CN2CCCC2)CC1	/	-4.3%	/	/	/	/	/
CC(/C=C/c1ccco1)=N/NC(=O)Cc1cccs1	22.4µM*	0.0%	31.6µM*	17.8µM*	-52.0*	?	?
O=C(NCCCO)c1ccc2nc(-c3ccco3)c(-c3ccco3)nc2c1	28.2µM*	?	10µM*	7.94µM*	-24.9	28.2µM*	19*	Pol kappa inh-2=18.9*
C/C(=N\NC(=O)c1cc(O)ccc1O)c1cccc(NC(=O)c2cccc(Cl)c2)c1	?	?	?	?	?	79.4µM*	?
O=C(NCc1ccccc1)c1ccc2nc(-c3ccco3)c(-c3ccco3)nc2c1	?	?	8.91µM*	2.51µM*	?	17.8µM*	?
Cc1[nH][nH]c(=O)c1C(c1ccc(-c2ccc(Cl)c(C(=O)O)c2)o1)c1c(C)[nH][nH]c1=O	-24.8%	?	3.16µM*	10µM*	-21.7	50.1µM*	60.1*	GALK confirm=?;GALK redox cs=4.73µM*;HEK293 tox=-7.2%;Pol kappa inh-2=23.8*
O=C(O)c1ccc(CSc2n[nH]c(-c3ccco3)n2)cc1	?	-21.2%	20µM*	11.2µM*	-16.6	44.7µM*	?
COC(=O)/C=C1\SC(=NC(=O)c2ccc(-c3ccccc3)cc2)NC1=O	/	?	?	50.1µM*	-63.1*	-33.3%	?
COc1ccc(N/N=C(/C#N)S(=O)(=O)c2nsc(C)c2C#N)cc1	-2.1%	?	6.0%	0.0%	-20.3	-12.5%	/	GALK confirm=?;GALK redox cs=8.2%;HEK293 tox=10.8%
Cc1nnc(SCC(=O)NCc2ccco2)[nH]c1=O	0.3%	-18.6%	?	31.6µM*	/	?	30.1*
Cc1cccc(N2C(=O)/C(=C/c3cccnc3)SC2=S)c1	0.6%	0.0%	19.0%	-15.7%	5.2	5.4%	/
Cc1cc(C(C)(C)C)cc(C)c1Cn1c(Cl)nc2c1c(=O)n(C)c(=O)n2C	/	5.3%	/	/	/	/	/
Clc1ccc(N=c2ssnc2Cl)cc1	15.6%	?	?	-15.8%	/	-3.7%	/
CC(C)CCN1CCC2(COc3ccccc3C(=O)N2)C1 (centres undefined)	/	67.4%[176 µM]	/	/	/	/	/
Cn1c(=O)[nH]c2nc[nH]c2c1=O	/	-19.2%	-5.3%	-10.9%	0.2	-18.7%	/
Fc1ccc(Nc2nc3nonc3nc2N2CCC(Cc3ccccc3)CC2)cc1	/	-0.5%	/	/	/	/	/
Cc1cc(=O)oc2cc(OCC(=O)N(C)Cc3cccs3)c(Cl)cc12	/	8.7%	/	/	/	/	/
CC1(C)OC(=O)C(=Cc2ccc(-c3ccc(Cl)c(C(=O)O)c3)o2)C(=O)O1	?	-23.5%	?	10µM*	?	39.8µM*	26.9*
CCN(CC)Cc1cc(O)c(CN(CC)CC)cc1O	3.55µM*	49.3%	?	50.1µM*	-10.7	8.91µM*	?
Cc1cc(/C=C2\SC(=S)NC2=O)c(C)n1-c1cccc(O)c1	44.7µM*	39.8µM*	?	35.5µM*	-67.7*	-17.7%	?
SMILES	POLB inh	ALOX12 inh	Pol iota inh	Pol eta inh-1	PI5P4K alpha inh	Pol kappa inh-1	Pol eta inh-2	others
O=C1CCCCCCCCCCCCCCCO1	/	3.8%[176 µM]	/	/	/	/	/
CCNCc1ccccc1OCc1ccccc1	-1.3%	-8.3%	-12.4%	-4.0%	1.2	1.2%[60.1 µM]	/
O=C([C@@H]1C[C@H](c2ccc(F)cc2)N(Cc2ccccc2Cl)C1)N1CC(O)C1	/	-12.5%[176 µM]	/	/	/	/	/
O=C(N/N=C/c1ccncc1)c1cc([N+](=O)[O-])cc([N+](=O)[O-])c1O	0.4%	50.1µM*	?	25.1µM*	?	-5.2%	?
CC1=CC(C)(C)N(S(=O)(=O)c2ccc(Cl)cc2)c2cc(C)ccc21	/	10.4%	/	/	/	/	/
O=C(O)c1cccc(NC(=O)c2ccc3c(c2)C(=O)N(Cc2ccco2)C3=O)c1	?	?	50.1µM*	17.8µM*	-26.4	?	42.6*	Pol kappa inh-2=67*
O=C(O)c1ccc(Cl)c(S(=O)(=O)Nc2ccc3cn[nH]c3c2)c1	22.4µM*	-20.5%	?	17.8µM*	-20.6	?	?
CCOc1cc(CNc2ccc(O)cc2)ccc1OCc1ccc(Cl)cc1	?	263.6%	7.94µM*	-23.3%	/	?	?
Fc1cccc(NCCc2c[nH]c3ccccc23)n1	35.9%	?	12.9%	-14.9%	2.2	10.6%	/
O=c1[nH]c(/C=C/c2cccc([N+](=O)[O-])c2)c([N+](=O)[O-])c(=O)[nH]1	-21.2%	-4.7%	?	25.1µM*	-67.2*	-3.3%	/	GALK confirm=37.5µM*;GALK redox cs=2.1%;HEK293 tox=6.9%
